The results in this text go back to ChEMBL document CHEMBL3433997, “St. Jude Leishmania screening dataset” (2016).

For one assay, the target named is Solute carrier family 2, facilitated glucose transporter member 1 (Homo sapiens) (UniProt P11166). The experiment in a line: ST_JUDE_LEISH: Cytotoxicity at 2uM final concentration against transgenic Leishmania Mexicana promastigotes LmGLUT1 that are glucose transport deficient and complemented with the human glucose transporter GLUT1. Activity is measured by DNA content using SYBR green in vitro. In kind it is functional.
Solute carrier family 2, facilitated glucose transporter member 1 (Homo sapiens), sequence (P11166 whole entry): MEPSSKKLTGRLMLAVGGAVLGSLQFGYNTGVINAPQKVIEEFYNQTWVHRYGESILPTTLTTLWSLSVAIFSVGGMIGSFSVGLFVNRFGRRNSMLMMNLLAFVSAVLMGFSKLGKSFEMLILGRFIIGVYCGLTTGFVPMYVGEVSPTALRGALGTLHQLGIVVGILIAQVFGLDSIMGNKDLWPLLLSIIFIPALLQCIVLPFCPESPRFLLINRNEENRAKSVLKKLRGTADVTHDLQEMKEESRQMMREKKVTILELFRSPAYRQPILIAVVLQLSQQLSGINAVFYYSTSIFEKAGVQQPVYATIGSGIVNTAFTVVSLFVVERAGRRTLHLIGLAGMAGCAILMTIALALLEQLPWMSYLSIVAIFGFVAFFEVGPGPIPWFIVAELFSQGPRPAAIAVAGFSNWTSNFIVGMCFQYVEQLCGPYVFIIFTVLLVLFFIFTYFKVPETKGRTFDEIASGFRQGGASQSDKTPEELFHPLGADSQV
On to `Fc1cccc(Nc2nc(NCc3ccc(OCc4ccccc4)cc3)nc(Nc3cccc(F)c3)n2)c1`, for which the inhibition worked out at 11.8%.

Regarding `O=C1Nc2cccc3c2C1(CCCN1CCC(c2c[nH]c4cc(C(F)(F)F)ccc24)CC1)CCC3` (stereo not given), the inhibition was -0.49%.

With `O=C(/C=C/c1ccc(Cl)c(Cl)c1)NCCCCCN1CC[C@H](NC(=O)c2sc3ccccc3c2Cl)C1`, the inhibition was found to be 5.64%.

Take `CCNCc1ccc(-c2cccc(-c3nc4ccccc4[nH]3)c2)cc1`: the inhibition stood at 1.09%.

With `CCc1c[nH]c2c(N3CCCC3=O)cc(C(=O)N[C@@H](Cc3ccccc3)[C@H](O)CNC3CCCCC3)cc12`, the inhibition came out at 7.8%.

For `Clc1ccc(-c2cc(-c3csc(Nc4ccncc4)n3)on2)cc1`, the inhibition is 1.41%.

As for `Cc1noc(C)c1CN1Cc2ccccc2OC2(CCN(Cc3c[nH]c4cnccc34)CC2)C1`, the inhibition is -0.38%.

Turning to `COc1ccc2nccc([C@@H](O)CN3CCC(NCCOc4ccc(F)cc4Cl)CC3)c2c1`, the inhibition is 9.75%.

For `Cc1ccc2[nH]c(Nc3ccc(Nc4nc5cc(C)ccc5[nH]4)c(C)c3)nc2c1`, the inhibition came to 0.87%.

Turning to `COC(=O)c1cccc(CNCc2cccc(-c3ccc(-c4nc5cc(C(F)(F)F)ccc5[nH]4)cc3)c2)c1`, the inhibition is 2.29%.

In the case of `CC(C)NCc1ccc(-c2ccc(NC(=O)c3cccc(Cl)c3)cc2)cc1`, the inhibition was -2.83%.

For `Cc1[nH]c(C)c(-c2cc3ccccc3o2)c(=O)c1Cl`, the inhibition came to 0.9%.

Consider `Cc1cccc2nc(-c3ccc(-c4cccc(CNCCCN5CCCC5=O)c4)s3)[nH]c12`, for which the inhibition came out at 3.74%.

As for `COCC(C)n1c(SC(C)C(=O)Nc2cc([N+](=O)[O-])ccc2Cl)nc2ccccc2c1=O` (stereo not given), the inhibition was -1.22%.

For `NC1CCN(CCc2ccc(NS(=O)(=O)c3cccc4ccccc34)cc2)CC1`, the inhibition is -0.69%.

In the case of `CCCSc1nc2c(c(=O)n1Cc1ccco1)C1(CCCCC1)Cc1ccccc1-2`, the inhibition was determined as 1.22%.

Consider `CN(C)CCOc1ccc(N2CCN(CCCCNC(=O)c3ccc(NC(=O)c4ccc(Cl)cc4)cc3)CC2)cc1`, for which the inhibition came out at 0.54%.

Turning to `N=C(N)c1ccc(Nc2nc(Nc3ccc(-c4ccccc4)cc3)ncc2[N+](=O)[O-])cc1`, the inhibition was 3.15%.

Regarding `O=C(Nc1ccc(C(F)(F)F)cc1)c1cccc(S(=O)(=O)NC2CCN(CC3CCCCC3)CC2)c1`, the inhibition is 5.27%.

Regarding `Oc1ccc2nc(N3CCNCC3)nc(NCCCc3ccccc3)c2c1`, the inhibition is -0.71%.

Take `CC1CC(NCCCNc2cc(=O)c3ccccc3[nH]2)c2cc(Cl)c(Cl)c(Cl)c21` (stereo not given): the inhibition is -1.12%.

As for `CCOc1cc(C(=O)NCCN(CC)c2cccc(C)c2)ccc1-c1nc2cc(Cl)ccc2[nH]1`, the inhibition is 3.14%.

For `Cc1cccc2nc(-c3ccc(-c4ccc(CNCCCN5CCCC5=O)cc4)cc3)[nH]c12`, the inhibition worked out at 7.88%.

On to `CC(C)(C)c1nn(-c2ccc(Cl)cc2)c2[nH]c(=O)c(CNCc3ccc4c(c3)OCO4)cc12`, for which the inhibition came to 4.55%.

On to `Cc1cccc2nc(-c3ccc(-c4ccc(CN5CCCCC5)cc4)cc3)[nH]c12`, for which the inhibition stood at 19.2%.

Consider `COC(=O)c1cccc(CNCc2ccc(-c3ccc(-c4nc5cccc(C)c5[nH]4)cc3)cc2)c1`, for which the inhibition was determined as 6.68%.

As to `COc1cc(C(=O)Nc2cccc(-c3cn4cccc(C)c4n3)c2)cc(OC)c1OC`, the inhibition amounted to 15.8%.

With `COc1cc(NCCCNCc2cn(S(=O)(=O)c3ccccc3)c3ccccc23)nc2ccccc12`, the inhibition was found to be 3.92%.

Consider `O=C(c1ccc([N+](=O)[O-])o1)N1CCN(c2nc3c(Cl)cccc3s2)CC1`, for which the inhibition came out at 39.8%.

As to `CN1CCC(c2csc3ccc(NC(=O)Nc4ccc(-c5ccncc5)c5ccccc45)cc23)CC1`, the inhibition is -0.99%.

As for `c1ccc(CCNCc2ccc(-c3cccc(-c4nc5ccccc5[nH]4)c3)cc2)nc1`, the inhibition came out at 3.95%.

For `Clc1ccc(-c2nc3cc(-c4ccc5nc(-c6ccc(Cl)cc6)[nH]c5c4)ccc3[nH]2)cc1`, the inhibition worked out at 11.2%.

Regarding `Cn1c(NC(=O)C2CCCN(C(=O)c3ccc(O)c(-c4ccc(Cl)c(Cl)c4)c3)C2)nc2ccccc21` (stereo not given), the inhibition amounted to 0.08%.

As to `CS(=O)(=O)NCCCNCc1ccc(-c2ccc(-c3nc4cc(F)ccc4[nH]3)cc2)cc1`, the inhibition came to 7.49%.

Take `CC(=O)Nc1cccc(CNCc2ccc(-c3cnc(N4CCCC(c5ccccc5)C4)nc3)cc2)c1` (stereo not given): the inhibition came to 4.23%.

As for `O=C(NC1CCCCN(Cc2ccc3c(c2)OCCO3)C1)c1cc(-c2ccccc2F)cs1` (stereo not given), the inhibition came to 12.7%.

As for `CCC(C)CC(=O)Nc1ccc(OC)c(S(=O)(=O)N[C@@H]2CCN(C#N)C2)c1` (stereo not given in full), the inhibition is -0.28%.

Consider `O=C(Nc1cccc(CN2CCCN(Cc3ccc(O)cc3)CC2)c1)c1cccc(F)c1`, for which the inhibition worked out at 10.8%.

Take `COc1ccc(-n2nc(C)c3c2NC(=O)CC3c2ccccc2OCc2ccc(F)cc2)cc1` (stereo not given): the inhibition turned out to be 4.97%.

As for `O=C(N[C@H]1CCN(CCc2ccc(O[C@H]3CCNC3)c(Cl)c2)C1)c1ccc(Cl)c(Cl)c1`, the inhibition was determined as 1.64%.

The target in a further assay is Hexose transporter 1 (Plasmodium falciparum) (UniProt O97467). The experiment in a line: ST_JUDE_LEISH: Cytotoxicity at 2uM final concentration against transgenic Leishmania Mexicana promastigotes LmPfHT that are glucose transport deficient and complemented with the Plasmodium falciparum hexose transporter. Activity is measured by DNA content using SYBR green in vitro. In kind it is functional.
With `Fc1cccc(Nc2nc(NCc3ccc(OCc4ccccc4)cc3)nc(Nc3cccc(F)c3)n2)c1`, the inhibition was determined as 9.09%.

As to `O=C1Nc2cccc3c2C1(CCCN1CCC(c2c[nH]c4cc(C(F)(F)F)ccc24)CC1)CCC3` (stereo not given), the inhibition was -2.03%.

Turning to `O=C(/C=C/c1ccc(Cl)c(Cl)c1)NCCCCCN1CC[C@H](NC(=O)c2sc3ccccc3c2Cl)C1`, the inhibition worked out at 3.45%.

Turning to `CCNCc1ccc(-c2cccc(-c3nc4ccccc4[nH]3)c2)cc1`, the inhibition was determined as 1.16%.

With `CCc1c[nH]c2c(N3CCCC3=O)cc(C(=O)N[C@@H](Cc3ccccc3)[C@H](O)CNC3CCCCC3)cc12`, the inhibition is 6.05%.

Consider `Clc1ccc(-c2cc(-c3csc(Nc4ccncc4)n3)on2)cc1`, for which the inhibition came out at 5.17%.

Regarding `Cc1noc(C)c1CN1Cc2ccccc2OC2(CCN(Cc3c[nH]c4cnccc34)CC2)C1`, the inhibition was -0.56%.

Turning to `COc1ccc2nccc([C@@H](O)CN3CCC(NCCOc4ccc(F)cc4Cl)CC3)c2c1`, the inhibition came to 11.6%.

Regarding `Cc1ccc2[nH]c(Nc3ccc(Nc4nc5cc(C)ccc5[nH]4)c(C)c3)nc2c1`, the inhibition was found to be 2.18%.

On to `COC(=O)c1cccc(CNCc2cccc(-c3ccc(-c4nc5cc(C(F)(F)F)ccc5[nH]4)cc3)c2)c1`, for which the inhibition was 3.53%.

`CC(C)NCc1ccc(-c2ccc(NC(=O)c3cccc(Cl)c3)cc2)cc1`: the inhibition was -1.18%.

Turning to `Cc1[nH]c(C)c(-c2cc3ccccc3o2)c(=O)c1Cl`, the inhibition stood at 1.79%.

In the case of `Cc1cccc2nc(-c3ccc(-c4cccc(CNCCCN5CCCC5=O)c4)s3)[nH]c12`, the inhibition came out at 2.33%.

For the molecule `COCC(C)n1c(SC(C)C(=O)Nc2cc([N+](=O)[O-])ccc2Cl)nc2ccccc2c1=O` (stereo not given), the inhibition was 1.55%.

With `NC1CCN(CCc2ccc(NS(=O)(=O)c3cccc4ccccc34)cc2)CC1`, the inhibition was -3.38%.

With `CCCSc1nc2c(c(=O)n1Cc1ccco1)C1(CCCCC1)Cc1ccccc1-2`, the inhibition came out at 1.9%.

For the molecule `CN(C)CCOc1ccc(N2CCN(CCCCNC(=O)c3ccc(NC(=O)c4ccc(Cl)cc4)cc3)CC2)cc1`, the inhibition was 0.36%.

In the case of `N=C(N)c1ccc(Nc2nc(Nc3ccc(-c4ccccc4)cc3)ncc2[N+](=O)[O-])cc1`, the inhibition amounted to 3.65%.

With `O=C(Nc1ccc(C(F)(F)F)cc1)c1cccc(S(=O)(=O)NC2CCN(CC3CCCCC3)CC2)c1`, the inhibition is 5.53%.

For the molecule `Oc1ccc2nc(N3CCNCC3)nc(NCCCc3ccccc3)c2c1`, the inhibition is -0.65%.

Regarding `CC1CC(NCCCNc2cc(=O)c3ccccc3[nH]2)c2cc(Cl)c(Cl)c(Cl)c21` (stereo not given), the inhibition was -1.47%.

Take `CCOc1cc(C(=O)NCCN(CC)c2cccc(C)c2)ccc1-c1nc2cc(Cl)ccc2[nH]1`: the inhibition came out at 1.88%.

In the case of `Cc1cccc2nc(-c3ccc(-c4ccc(CNCCCN5CCCC5=O)cc4)cc3)[nH]c12`, the inhibition worked out at 5.8%.

In the case of `CC(C)(C)c1nn(-c2ccc(Cl)cc2)c2[nH]c(=O)c(CNCc3ccc4c(c3)OCO4)cc12`, the inhibition worked out at 3.31%.

As to `Cc1cccc2nc(-c3ccc(-c4ccc(CN5CCCCC5)cc4)cc3)[nH]c12`, the inhibition came out at 18.6%.

As to `COC(=O)c1cccc(CNCc2ccc(-c3ccc(-c4nc5cccc(C)c5[nH]4)cc3)cc2)c1`, the inhibition was 1.95%.

As to `COc1cc(C(=O)Nc2cccc(-c3cn4cccc(C)c4n3)c2)cc(OC)c1OC`, the inhibition came to 10.9%.

Consider `COc1cc(NCCCNCc2cn(S(=O)(=O)c3ccccc3)c3ccccc23)nc2ccccc12`, for which the inhibition was found to be 4.04%.

On to `O=C(c1ccc([N+](=O)[O-])o1)N1CCN(c2nc3c(Cl)cccc3s2)CC1`, for which the inhibition came out at 37.4%.

On to `CN1CCC(c2csc3ccc(NC(=O)Nc4ccc(-c5ccncc5)c5ccccc45)cc23)CC1`, for which the inhibition was determined as 0.65%.

Consider `c1ccc(CCNCc2ccc(-c3cccc(-c4nc5ccccc5[nH]4)c3)cc2)nc1`, for which the inhibition was 3.7%.

As for `Clc1ccc(-c2nc3cc(-c4ccc5nc(-c6ccc(Cl)cc6)[nH]c5c4)ccc3[nH]2)cc1`, the inhibition worked out at 12.2%.

On to `Cn1c(NC(=O)C2CCCN(C(=O)c3ccc(O)c(-c4ccc(Cl)c(Cl)c4)c3)C2)nc2ccccc21` (stereo not given), for which the inhibition was -0.09%.

On to `CS(=O)(=O)NCCCNCc1ccc(-c2ccc(-c3nc4cc(F)ccc4[nH]3)cc2)cc1`, for which the inhibition is 4.28%.

For `CC(=O)Nc1cccc(CNCc2ccc(-c3cnc(N4CCCC(c5ccccc5)C4)nc3)cc2)c1` (stereo not given), the inhibition amounted to 2.57%.

Regarding `O=C(NC1CCCCN(Cc2ccc3c(c2)OCCO3)C1)c1cc(-c2ccccc2F)cs1` (stereo not given), the inhibition is 16.4%.

With `CCC(C)CC(=O)Nc1ccc(OC)c(S(=O)(=O)N[C@@H]2CCN(C#N)C2)c1` (stereo not given in full), the inhibition was -0.4%.

As for `O=C(Nc1cccc(CN2CCCN(Cc3ccc(O)cc3)CC2)c1)c1cccc(F)c1`, the inhibition is 10.4%.

Turning to `COc1ccc(-n2nc(C)c3c2NC(=O)CC3c2ccccc2OCc2ccc(F)cc2)cc1` (stereo not given), the inhibition came out at 4.4%.

`O=C(N[C@H]1CCN(CCc2ccc(O[C@H]3CCNC3)c(Cl)c2)C1)c1ccc(Cl)c(Cl)c1`: the inhibition worked out at 1.22%.
